Results from PubChem BioAssay AID493169 (National Center for Advancing Translational Sciences (NCATS), 2011).
Records with an inconclusive call do not appear. Where a call stands in place of a potency, no number is given. Calls of active or inactive are those of the source. Calls follow the shape of the dose curve; as a rule, active = well fitted inhibition curve with a large enough effect; inconclusive = small, poorly fitted or top-dose-only effect; inactive = flat fitted curve, though single readings scatter.

Assay: CHOP2 Reporter Counterscreen Assay for Inhibitors of Ubiquitin-specific Protease USP2a;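 also: activated enterokinase alone at 50 pM in a cell-free format rather than USP2a or CHOP2; nearly all actives have a fitted effect of over 55% in size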
Conditions: purified enterokinase, fluorogenic substrate, 485/531 nm; series mostly up to 38.3 µM
Method in brief: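 Cell-free counterscreen with pre-activated enterokinase alone (50 pM final) in 20mM Tris-HCl pH 8.0, 2mM CaCl2, 2mM beta-mercaptoethanol, 0.05% CHAPS; compound preincubation 30 min RT, reporter substrate 25nM final, fluorescence read after 10 min (Ex 485/Em 531).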
Potency is read from the fitted curve at half-maximal effect.

Structure (SMILES) | Potency
C=CCSC1=N/C(=C\C=C\c2ccco2)C(=O)S1 | 7.94 µM (active)
Nc1cc(N)nc(SCC(=O)N2CCCCC2)n1 | inactive
CCCn1c(N2CCN(Cc3cccc(C)c3)CC2)nc2c1c(=O)[nH]c(=O)n2C | inactive
COc1ccc(NC(=O)CSc2nc(O)cc(=O)n2-c2ccc(OC)cc2)cc1 | inactive
CC1CCCCN1CCNC(=O)c1cnn2ccccc12 (stereo not given) | inactive
O=C1COc2ccc(C(=O)COC(=O)/C=C/c3ccc(Br)o3)cc2N1 | 2.82 µM (active)
Cc1ccc(C(=O)C(=S)N2CCOCC2)cc1 | inactive
O=C1CCCC2=C1C(c1ccco1)Nc1ccc3ccccc3c12 (stereo not given) | 7.94 µM (active)
CCCCCCCCCCOC(=O)Cn1c(COc2cccc(C)c2)[n+](C)c2ccccc21 | 10 µM (active)
O=C(O)CC(C(=O)O)N1C(=O)/C(=C/C=C/c2ccco2)SC1=S (stereo not given) | 3.55 µM (active)
C/C(Cn1nnc2ccccc21)=N\OC(=O)c1ccccc1C | inactive
COC(=O)C1CCN(C(=O)COC(=O)CC(NC(N)=O)c2ccc(Cl)cc2)CC1 (stereo not given) | inactive
Cc1cc(NC(=O)CN2C(=O)NC3(CCCCC3C)C2=O)no1 (stereo not given) | inactive
O=C1Nc2ccccc2SC(c2ccccc2)C1O (stereo not given) | 7.94 µM (active)
CNc1nc(OCCNC(=O)Nc2ccccc2)nc(N2CCOCC2)n1 | inactive
CCCOC(=O)CCCCC1SCC(NC(=O)OC)C1NC(=O)OC (stereo not given) | inactive
CNc1sc(C(=O)c2ccc(F)cc2)c(N)c1-c1nc2ccccc2s1 | inactive
Cc1ccc2nc(NCCCNC(=O)c3cnccn3)c(C#N)cc2c1 | inactive
O=C(CSc1nc2ccccc2c(=O)n1CC1CCCO1)NCc1ccccc1 (stereo not given) | inactive
Cc1ccc(SCC(=O)NCC(C)C)cc1 | inactive

Structure (SMILES) | Potency
CC(C)(C)C1CCC(=NNC(=O)CN(c2ccccc2)S(C)(=O)=O)CC1 (stereo not given) | inactive
CN(C)CCOCCP(=O)(c1ccccc1)c1ccccc1 | inactive
COc1cc(C(O)P(=O)(OC(C)C)c2ccc(N(C)C)cc2)cc(OC)c1OC (stereo not given) | inactive
Cc1ccc(S(=O)(=O)Nc2ccc(N3CCOCC3)cc2)cc1 | inactive
O=[N+]([O-])c1ccc(Sc2nnnn2-c2ccccc2)c(Cl)c1 | inactive
C#CCOCCOCCOCCNc1nc(N2CCN(C(=O)CCCCCCCCCCNC(=O)[C@@H](CCC(=O)O)n3cc(CCCCCN)nn3)CC2)nc(N2CCN(C(=O)CCCCCCCCCCNC(=O)[C@H](CCCCN)n3cc(C[C@@H](C)CC)nn3)CC2)n1 | 5.62 µM (active)
CCOC(=O)c1c(C)[nH]c(C(=O)COC(=O)CSC)c1C | inactive
Cc1ccc(C2=[N+]([O-])C(C)N(O)C2(C)C)o1 (stereo not given) | inactive
CC(=O)c1c(N2CCCC2)[nH]c(-c2ccccc2)nc1=S | inactive
COc1cc(NC(=O)COC(=O)CSc2ccccc2F)c(C)cc1[N+](=O)[O-] | inactive
COC(=O)c1c(NC(=O)c2cccnc2)sc(C)c1C | inactive
Cc1csc(NC(=O)CCn2c(=O)sc3ccccc32)n1 | inactive
Cc1ccc(NC(=O)Cn2nc(C)c3ccccc3c2=O)cc1F | inactive
COc1ccc2[nH]c(=O)c(CN(Cc3ccco3)Cc3nnnn3Cc3ccccc3)cc2c1 | inactive
CC(C)(C)[C@H]1COC(=O)[C@@H](Cc2ccc(F)cc2)C/C=C\C[C@@H](CC(=O)N[C@@H](CO)Cc2ccccc2)C(=O)N1 | inactive
COc1ccc(OC)c(Nc2ccc(Nc3cc(OC)ccc3OC)nn2)c1 | inactive
CC(NC(=O)COc1ccccc1-c1ccccc1)c1ccccc1 (stereo not given) | inactive
CCNc1sc(C(=O)c2cccs2)c(N)c1-c1nc2ccccc2s1 | inactive
CCN=C1SC(C(=O)Nc2cccc(OCC)c2)CC(=O)N1CC (stereo not given) | inactive
CC(=O)Nc1ccc(NC(=O)[C@@H](NC(=O)c2cccc(C)c2)C(C)C)cc1 | inactive
